# Results published in PubChem BioAssay (Tox21).
# “And” between values parts separate entries of the source, which are not always exact repeats. Equal values may be shown once. Results filed as inconclusive are left out. Where a call stands in place of a potency, no number is given. The source made the active and inactive calls. Unless noted, calls come from the whole dose curve; as a rule, active = well fitted curve in the direction sought with a large enough effect in the repeat runs; inconclusive = weak or mixed curves; inactive = no such curve, though single readings can be large; an effect the other way counts as inactive or inconclusive.
# Experiments:
# [1] = qHTS assay for small molecule agonists of the p53 signaling pathway (AID 651631; calls by dose curve; note: nearly all actives have a fitted effect of over 15% in size)
# Procedure, shortened: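 Beta-lactamase reporter activity under p53 response elements was quantified in HCT-116 cells by FRET fluorescence, following 16 h incubation with test compounds at 37 °C and 2 h substrate development at room temperature.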
# [2] = qHTS assay for small molecules that induce genotoxicity in human embryonic kidney cells expressing luciferase-tagged ATAD5 (AID 651632); note: nearly all actives have a fitted effect of over 15% in size
# Procedure, shortened: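 HEK293T cells carrying luciferase-tagged ATAD5 were given compound or DMSO vehicle and incubated 16 hr at 37C, 5% CO2. Luciferase activity was read after 30 min at room temperature with Amplite; a rise signals genotoxic stress.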
# [3] = qHTS assay for small molecules that induce genotoxicity in human embryonic kidney cells expressing luciferase-tagged ATAD5 - cell viability (AID 651634; calls by dose curve; note: nearly all actives have a fitted effect of over 25% in size)
# Procedure, shortened: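 HEK293T cells carrying luciferase-tagged ATAD5, 2,000 cells/well, exposed to compound for 15.5 hr at 37C. Viability read as live-cell protease activity by CellTiter-Fluor fluorescence after 30 min at 37C.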
# [4] = qHTS assay for small molecule disruptors of the mitochondrial membrane potential - cell viability (AID 720634; calls by dose curve; note: nearly all actives have a fitted effect of over 20% in size; note: potency is the fitted concentration of half-maximal effect)
# Procedure, shortened: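 HepG2 cells, 2,000 per well, attached overnight, then treated 1 hr at 37 C, 5% CO2. Viability read as ATP by CellTiter-Glo luminescence after 30 min at room temperature. Read in the same wells as the m-MPI membrane-potential dye assay.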
# [5] = qHTS assay for small molecule disruptors of the mitochondrial membrane potential (AID 720635); note: potency is the fitted concentration of half-maximal effect
# Procedure, shortened: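 Mitochondrial membrane potential tracked with Mito-MPS dye, red aggregates (ex 540/em 590 nm) against green monomers (ex 490/em 535 nm). Compound treatment 1 hr at 37C, dye 30 min in HepG2.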
# [6] = qHTS assay to test for compound auto fluorescence at 590 nm (red) in HepG2 cells (AID 720674)
# Procedure, shortened: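 1 hr compound incubation on HepG2 cells, 37 C, 5% CO2; plate read ex 540 nm / em 590 nm; intensities reported as Rose Bengal sodium equivalents.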
# [7] = qHTS assay to test for compound auto fluorescence at 460 nm (blue) in HEK293 cells (AID 720678)
# Procedure, shortened: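 Measured: blue fluorescence (Ex 405/Em 460 nm) of compound-treated HEK293 cells, incubated overnight at 37C with 5% CO2 and scaled to triamterene equivalents.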
# [8] = qHTS assay to test for compound auto fluorescence at 590 nm (red) in HEK293 cells (AID 720679)
# Procedure, shortened: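 Using HEK293 cells at 2,000 per well, the screen added 23 nL of each compound after cell attachment and incubated overnight (37C, 5% CO2). The plate reader then captured red-label fluorescence, Ex/Em 540/590nm.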
# [9] = qHTS assay to test for compound auto fluorescence at 535 nm (green) in HEK293 cells (AID 720680)
# [10] = qHTS assay to test for compound auto fluorescence at 460 nm (blue) in HEK293 cell free culture (AID 720681)
# Procedure, shortened: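 Blue fluorescence (Ex 405/Em 460 nm, triamterene-equivalent) was read immediately after pin transfer of compound or DMSO into medium (DMEM, 10% FBS) without cells.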
# [11] = qHTS assay to test for compound auto fluorescence at 590 nm (red) in HEK293 cell free culture (AID 720683)
# Procedure, shortened: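 Red-channel autofluorescence of compounds in culture medium (DMEM, 10% FBS), no cells, measured at 540/590 nm. Rose Bengal sodium is the reference fluorophore for equivalence.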
# [12] = qHTS assay to test for compound auto fluorescence at 590 nm (red) in HepG2 cell free culture (AID 720684)
# Procedure, shortened: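 Steps: dispense MEM/10% FBS medium, no cells; pin compound or DMSO vehicle; read red channel, Ex/Em 540/590 nm. Output given as Rose Bengal sodium equivalents.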
# [13] = qHTS assay to test for compound auto fluorescence at 460 nm (blue) in HepG2 cell free culture (AID 720685)
# Procedure, shortened: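 Compound (23 nL) or DMSO pinned into cell-free MEM with 10% FBS; blue fluorescence read at 405/460 nm excitation/emission, expressed as auto-fluorescence equivalency to triamterene.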
# [14] = qHTS assay to test for compound auto fluorescence at 535 nm (green) in HepG2 cell free culture (AID 720686)
# [15] = qHTS assay to test for compound auto fluorescence at 460 nm (blue) in HepG2 cells (AID 720687)
# Procedure, shortened: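 Blue-channel autofluorescence (Ex/Em 405/460 nm, triamterene-equivalent) was measured after 1 hr compound exposure at 37 C, 5% CO2. Cells were HepG2, plated overnight at 37 C in MEM plus 10% FBS.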
# [16] = molecular target: Glucocorticoid receptor (Homo sapiens) (UniProt P04150); assay: qHTS assay to identify small molecule agonists of the glucocorticoid receptor (GR) signaling pathway (AID 720691; active = well fitted activation curve with a large enough effect in the signal ratio in the repeat runs, not every such curve was filed as active; the % refers to the signal ratio)
# Glucocorticoid receptor (Homo sapiens), sequence (P04150 whole entry, looked up): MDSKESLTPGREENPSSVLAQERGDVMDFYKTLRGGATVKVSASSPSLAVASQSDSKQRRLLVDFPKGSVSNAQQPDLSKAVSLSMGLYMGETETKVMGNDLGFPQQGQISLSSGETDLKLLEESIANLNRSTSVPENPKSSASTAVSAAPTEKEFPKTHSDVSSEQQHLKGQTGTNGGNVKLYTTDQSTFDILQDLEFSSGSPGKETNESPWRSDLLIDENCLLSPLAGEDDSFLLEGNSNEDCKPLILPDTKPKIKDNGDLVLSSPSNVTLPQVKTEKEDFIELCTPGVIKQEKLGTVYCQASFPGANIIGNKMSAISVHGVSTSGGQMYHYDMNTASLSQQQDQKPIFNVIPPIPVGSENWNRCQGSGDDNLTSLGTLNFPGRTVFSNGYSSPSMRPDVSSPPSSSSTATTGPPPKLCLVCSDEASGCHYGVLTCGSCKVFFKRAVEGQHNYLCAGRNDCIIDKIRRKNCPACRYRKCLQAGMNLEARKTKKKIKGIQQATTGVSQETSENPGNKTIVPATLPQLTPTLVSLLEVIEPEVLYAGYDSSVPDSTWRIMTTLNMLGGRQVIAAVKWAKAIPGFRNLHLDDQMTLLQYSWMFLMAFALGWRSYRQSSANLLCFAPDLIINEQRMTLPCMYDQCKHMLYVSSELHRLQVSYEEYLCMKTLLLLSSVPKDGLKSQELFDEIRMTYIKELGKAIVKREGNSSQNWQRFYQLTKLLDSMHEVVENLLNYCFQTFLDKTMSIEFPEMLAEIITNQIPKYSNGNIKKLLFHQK
# Procedure, shortened: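 GR-bla HeLa cells carrying a GRE-driven beta-lactamase reporter, exposed to compounds for 18 h at 37 C. Reporter activation read as fluorescence after 2 h with LiveBLAzer B/G FRET substrate at room temperature.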
# [17] = molecular target: Glucocorticoid receptor (Homo sapiens) (UniProt P04150); assay: qHTS assay to identify small molecule antagonists of the glucocorticoid receptor (GR) signaling pathway (AID 720692; active = well fitted inhibition curve with a large enough effect in the signal ratio in the repeat runs, not every such curve was filed as active; the % refers to the signal ratio)
# Procedure, shortened: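 GR-bla HeLa cells carrying a GRE-driven beta-lactamase reporter received compound after 4 h plating, then dexamethasone (5 nM final). After 18 h at 37C, the FRET substrate was loaded for 2 h at room temperature and fluorescence read.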
# [18] = qHTS assay to test for compound auto fluorescence at 535 nm (green) in HepG2 cells (AID 720675)
# [19] = qHTS assay to test for compound auto fluorescence at 535 nm (green) in HEK293 cell free culture (AID 720682)
# Procedure, shortened: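 Each library compound, or DMSO control, is added by pintool to medium alone, comprising DMEM and 10% FBS. Emission at 535 nm following 485 nm excitation is quantified against fluorescein.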
# [20] = qHTS assay for small molecule agonists of the p53 signaling pathway - cell viability (AID 651633; calls by dose curve;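 note: p53RE-bla HCT reporter cells with a stable beta-lactamase p53 reporter; series mostly up to about 83 µM; nearly all actives have a fitted effect of over 30% in size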)
# Procedure, shortened: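 Viability counter-read: CellTiter-Glo luminescence (30 min, room temperature) in the same p53RE-bla plates. These plates had been exposed to compounds for 16 h at 37 C.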
SMILES,Potency [1],Potency [2],Potency [3],Potency [4],Potency [5],outcome [6],outcome [7],outcome [8],outcome [9],outcome [10],outcome [11],outcome [12],outcome [13],outcome [14],outcome [15],outcome [16],Potency [17],outcome [18],outcome [19],Potency [20]
Cc1ccc(N=C=O)cc1N=C=O,inactive,inactive,inactive,inactive,19.8 µM (active),inactive,inactive,inactive,inactive,inactive,inactive,inactive,inactive,inactive,inactive,inactive,inactive,–,–,–
Cc1ccc(N)cc1,inactive,inactive,inactive,inactive,inactive,inactive,inactive,–,inactive,inactive,inactive,inactive,inactive,inactive,inactive,–,–,inactive,inactive,–
Nc1ncc([N+](=O)[O-])s1,inactive,inactive,inactive,inactive,–,inactive,inactive,inactive,–,inactive,inactive,inactive,inactive,inactive,inactive,inactive,inactive,inactive,–,–
O=C/C=C/c1ccccc1,inactive,inactive,–,inactive,inactive,inactive,inactive,–,inactive,inactive,inactive,inactive,inactive,inactive,inactive,inactive,inactive,inactive,inactive,–
COC(=O)Nc1cccc(OC(=O)Nc2cccc(C)c2)c1,inactive,inactive,inactive,7.7 µM (active),2.73 µM (active) and 3.86 µM (active),inactive,inactive,inactive,inactive,inactive,inactive,inactive,inactive,inactive,inactive,inactive,inactive,–,–,–
ClCCOCCCl,inactive,inactive,inactive,inactive,inactive,inactive,inactive,inactive,inactive,–,inactive,inactive,inactive,inactive,inactive,inactive,inactive,–,–,–
CN(C)C(=O)Nc1cccc(C(F)(F)F)c1,inactive,inactive,inactive,inactive,inactive,inactive,inactive,inactive,–,inactive,inactive,inactive,inactive,inactive,inactive,–,–,–,inactive,–
Nc1cc(Cl)cc(Cl)c1,inactive,inactive,–,inactive,inactive,inactive,inactive,inactive,inactive,inactive,inactive,inactive,inactive,inactive,inactive,–,–,–,–,–
CCCCC(CC)C(=O)Cl (configuration not stated),inactive,inactive,inactive,inactive,inactive,inactive,inactive,–,inactive,inactive,inactive,inactive,inactive,inactive,inactive,inactive,inactive,inactive,–,–
Cc1cccc(C)c1NC(=O)CN1CCCC1=O,inactive,inactive,–,inactive,inactive,inactive,inactive,–,inactive,–,inactive,inactive,inactive,inactive,inactive,inactive,inactive,inactive,inactive,–
O=C(O)C(Br)Br,inactive,inactive,inactive,inactive,inactive,inactive,inactive,inactive,–,inactive,inactive,inactive,inactive,inactive,inactive,inactive,inactive,–,inactive,–
N#Cc1ccccn1,inactive,inactive,–,inactive,inactive,inactive,inactive,inactive,–,–,inactive,inactive,inactive,inactive,inactive,–,–,inactive,inactive,–
C=CCN=C=S,inactive,inactive,inactive,inactive,inactive,inactive,inactive,inactive,–,inactive,inactive,inactive,inactive,inactive,inactive,–,–,inactive,–,–
C=CC#N,inactive,inactive,–,inactive,inactive,inactive,inactive,–,–,inactive,inactive,inactive,inactive,inactive,inactive,inactive,inactive,inactive,inactive,–
CC[N+](=O)[O-],inactive,inactive,–,inactive,–,inactive,inactive,–,–,–,inactive,inactive,inactive,inactive,inactive,inactive,inactive,inactive,–,inactive
